Only some compounds are listed: those with a hit (about 2.9% of all), similar ones and a draw of the others.
HSF-1 act: HSF-1 activators, primary screen, NIH3T3-HGL cells, MG132 stress, luminescence, single point. NIH3T3-HGL HSF-1 luciferase reporter, 8 h; 100% = twice DMSO control signal. activation, % at 9 µM. 300,000 compounds, 1.7% hits;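 active = mean replicate activation of at least 50% with a set share of replicates each reaching 50%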
S1P4 antagonist: S1P4 receptor antagonists, primary screen, cell-based. Sphingosine 1-phosphate receptor 4 (Homo sapiens), O95977. S1P4-expressing cells, antagonist mode, reporter read-out. inhibition, % at 4.98 µM. 220,000 compounds, 0.26% hits. AID 1510, 2009; in the data active = inhibition above about 29%
S1P3 antag: S1P3 receptor antagonists, primary screen, cell-based; Sphingosine 1-phosphate receptor 3 (Homo sapiens), Q99500; CHO S1P3 NFAT-BLA reporter, FRET fluorescence, antagonist mode; inhibition, % at 4.98 µM; 170,000 compounds, 0.27% hits;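 active = inhibition above the plate cutoff, the mean inhibition of test wells on that plate plus 3 SD, cut at about 28% in these data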;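 note: cells challenged with S1P at its EC80 of 0.8 µM; blue over green emission ratio from cleaved BLA substrate after 4 h stimulation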
Target sequence (Q99500 whole entry, looked up): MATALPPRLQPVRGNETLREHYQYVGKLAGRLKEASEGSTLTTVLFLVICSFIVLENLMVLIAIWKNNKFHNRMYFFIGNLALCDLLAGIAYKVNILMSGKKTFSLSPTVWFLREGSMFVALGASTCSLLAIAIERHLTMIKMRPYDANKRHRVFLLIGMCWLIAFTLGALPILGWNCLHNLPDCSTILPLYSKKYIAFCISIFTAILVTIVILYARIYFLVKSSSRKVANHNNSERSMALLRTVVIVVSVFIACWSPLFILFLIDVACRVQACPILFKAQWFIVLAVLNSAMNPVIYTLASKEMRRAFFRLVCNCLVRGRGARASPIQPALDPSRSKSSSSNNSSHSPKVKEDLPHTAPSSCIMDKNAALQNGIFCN
Hsp70 act: Hsp70 transcriptional activators, primary screen, cell-based, HeLa, Hsp70 promoter luciferase, luminescence, 10 µM | HeLa Hsp70 promoter luciferase reporter; scaled: vehicle 0, proteasome-inhibitor control 100% | activation, % at 10 µM | 200,000 compounds, 0.04% hits | AID 1203, 2008;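 active = activation above the mean across all tested compounds plus 3 SD, cutoff set per campaign, cut at about 5.5% in these data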
S1P4 ag: S1P4 receptor agonists, primary screen, cell-based. Sphingosine 1-phosphate receptor 4 (Homo sapiens), O95977. S1P4-expressing cell line, agonist reporter assay. activation, % at 4.98 µM. 220,000 compounds, 0.35% hits; in the data active = activation above about 11%
HSF1 inh: HSF1 inhibitors in luciferase reporter cells, primary screen, cell-based, NIH3T3, luminescence. NIH3T3-HGL HSE-luciferase, MG132-induced, luminescence 8 h; hits give low values. AID 2098, 2009. 300,000 compounds, 0.77% hits. activity change, negative = inhibition, % at 7.5 µM (by protocol);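 active = more than half of replicate wells show activity change below -50%, luminescence cut by over half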;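 note: luciferase reports HSF-1 transcriptional activity via heat shock element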
A number is an active result; – = inactive; ? = inconclusive; · = no result given.

SMILES | HSF-1 act | S1P4 antagonist | S1P3 antag | Hsp70 act | S1P4 ag | HSF1 inh
CCOc1ccc(-n2cc(C(=O)N3CCC(C)CC3)c3cc(OC)c(OC)cc3c2=O)cc1 | 66.1 | – | – | – | – | –
Cc1ccc(SCc2nc3ccccc3[nH]2)cc1 | 89.8 | – | · | – | – | –
COc1cc(-c2nc(C)c(C(C)=O)n2O)ccc1OCC(=O)Nc1ccc(Cl)cc1 | – | – | – | – | – | –
COc1ccc(Nc2ncnc3sccc23)cc1OC | – | · | · | · | · | –
N#Cc1cc2ccccc2nc1SCC(=O)Nc1ccccc1N1CCOCC1 | 71 | – | · | – | – | –
Cc1ccc(NC(=S)NCc2ccco2)c(C)c1 | – | – | – | · | – | –
C=CCNC(=O)c1c(C(F)(F)F)nn(C)c1Cl | – | – | – | – | – | -54.5
O=C1Nc2ccccc2/C1=N/N=C/c1cccc(O)c1 | – | – | – | · | – | –
O=C(Nc1nc2c(s1)CCCC2)c1ccc(Br)o1 | – | – | – | – | – | –
O=C(Nc1ccc2nc(-c3cccnc3)[nH]c2c1)c1ccccc1F | – | – | · | – | – | -63
COc1ccc(NC(=O)C(OC(=O)c2cnccn2)c2ccccc2)cc1Cl (stereo unspecified) | – | · | · | · | · | –
COc1ccccc1C(=O)N1N=C(c2ccc(NS(C)(=O)=O)cc2)CC1c1cccs1 (stereo unspecified) | 54.2 | · | · | · | · | –
O=C(Cc1cccs1)NCCCc1ccccc1 | – | – | – | – | – | –
Cc1cc(/C=C2\SC(=O)N(C)C2=O)c(C)n1-c1ccc(O)cc1 | – | · | · | · | · | -70.2
Cn1nnc(-c2ccc(OCc3ccccc3F)cc2)n1 | 56 | – | – | – | – | –
O=C(O)CC(c1ccccc1)N1C(=O)c2cccc([N+](=O)[O-])c2C1=O (stereo unspecified) | – | · | · | · | · | –
CCOC(=O)C1(CCOc2ccccc2)CCN(Cc2cccc3c2OCO3)CC1 | – | – | – | – | – | –
CCC(C(=O)Nc1ccc(C)cc1)c1ccccc1 (stereo unspecified) | – | – | – | – | – | –
CCOC(=O)Cc1nnc(Nc2ccc(C)cc2C)c2ccccc12 | ? | – | – | – | – | –
CCC1(CC)C(=O)C2=C3C1[C@H](C(=O)OC)CC(C(=O)OC)C[C@H]3[C@H]1C(=O)N(c3ccccc3)C(=O)[C@H]1[C@H]2C (stereo partly specified) | – | · | · | · | · | –
CC(/C=C1\SC(=S)N(CCC(=O)Nc2ccccc2O)C1=O)=C\c1ccccc1 | – | · | · | · | · | -69
CCC(C)Nc1c2c(nc3c(-c4ccccc4)c(C)nn13)CCC2 (stereo unspecified) | – | – | · | – | – | –
CCN(c1ccccc1)S(=O)(=O)c1cc(NC(=O)CSc2n[nH]c(=O)[nH]c2=O)ccc1Cl | – | – | – | · | – | –
Cc1cc(C)nc(NNC2=CC(=[N+]3CCCC3)CCC2)n1 | – | – | – | – | – | –
Cc1ccc(-n2nnnc2SCC(N)=O)c(C)c1 | – | – | – | – | – | –
SMILES | HSF-1 act | S1P4 antagonist | S1P3 antag | Hsp70 act | S1P4 ag | HSF1 inh
Cn1cc(/C=N/n2cnc3sc4c(c3c2=O)CCCC4)c2ccccc21 | – | – | – | – | – | –
O=C(/C=C/NNC(=O)c1ccccc1)c1ccc(Br)cc1 | 60 | – | · | – | – | –
COc1ccc(CCNC(=O)Cc2cccs2)cc1 | – | – | – | – | – | -55
Nc1ccc(N(CCO)CCO)cc1 | – | – | – | – | – | –
C[C@@H]1NC(=O)N(c2ccc(F)cc2)C1=O | – | · | · | · | · | –
Cc1ccc(Nc2nc(N)nc(CCl)n2)c(C)c1 | – | – | – | · | – | -63
CCC(=O)N1CCc2cc(S(=O)(=O)NCCc3ccc(S(N)(=O)=O)cc3)ccc21 | – | · | · | · | · | –
CCS(=O)(=O)Nc1ccc2[nH]c(=O)[nH]c2c1 | 78 | – | – | – | – | –
COc1ccc(CNC(=O)Oc2ccccc2)cc1Cl | 94.1 | – | · | – | – | –
CCN1CCN(C(=O)c2cc3sccc3n2CC(=O)c2ccccc2)CC1 | – | – | · | – | – | –
